Here are results for 40 compounds from PubChem BioAssay.

Values without a mark were called inactive.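 How the source made its calls, unless noted: active means viability at or below 10% of carrier control in both of two separate runs; inconclusive means viability at or below 10% in only one of the two runs; inactive means the rest.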

Chain of Receptor tyrosine-protein kinase erbB-2 (Homo sapiens) (P04626 whole entry, looked up): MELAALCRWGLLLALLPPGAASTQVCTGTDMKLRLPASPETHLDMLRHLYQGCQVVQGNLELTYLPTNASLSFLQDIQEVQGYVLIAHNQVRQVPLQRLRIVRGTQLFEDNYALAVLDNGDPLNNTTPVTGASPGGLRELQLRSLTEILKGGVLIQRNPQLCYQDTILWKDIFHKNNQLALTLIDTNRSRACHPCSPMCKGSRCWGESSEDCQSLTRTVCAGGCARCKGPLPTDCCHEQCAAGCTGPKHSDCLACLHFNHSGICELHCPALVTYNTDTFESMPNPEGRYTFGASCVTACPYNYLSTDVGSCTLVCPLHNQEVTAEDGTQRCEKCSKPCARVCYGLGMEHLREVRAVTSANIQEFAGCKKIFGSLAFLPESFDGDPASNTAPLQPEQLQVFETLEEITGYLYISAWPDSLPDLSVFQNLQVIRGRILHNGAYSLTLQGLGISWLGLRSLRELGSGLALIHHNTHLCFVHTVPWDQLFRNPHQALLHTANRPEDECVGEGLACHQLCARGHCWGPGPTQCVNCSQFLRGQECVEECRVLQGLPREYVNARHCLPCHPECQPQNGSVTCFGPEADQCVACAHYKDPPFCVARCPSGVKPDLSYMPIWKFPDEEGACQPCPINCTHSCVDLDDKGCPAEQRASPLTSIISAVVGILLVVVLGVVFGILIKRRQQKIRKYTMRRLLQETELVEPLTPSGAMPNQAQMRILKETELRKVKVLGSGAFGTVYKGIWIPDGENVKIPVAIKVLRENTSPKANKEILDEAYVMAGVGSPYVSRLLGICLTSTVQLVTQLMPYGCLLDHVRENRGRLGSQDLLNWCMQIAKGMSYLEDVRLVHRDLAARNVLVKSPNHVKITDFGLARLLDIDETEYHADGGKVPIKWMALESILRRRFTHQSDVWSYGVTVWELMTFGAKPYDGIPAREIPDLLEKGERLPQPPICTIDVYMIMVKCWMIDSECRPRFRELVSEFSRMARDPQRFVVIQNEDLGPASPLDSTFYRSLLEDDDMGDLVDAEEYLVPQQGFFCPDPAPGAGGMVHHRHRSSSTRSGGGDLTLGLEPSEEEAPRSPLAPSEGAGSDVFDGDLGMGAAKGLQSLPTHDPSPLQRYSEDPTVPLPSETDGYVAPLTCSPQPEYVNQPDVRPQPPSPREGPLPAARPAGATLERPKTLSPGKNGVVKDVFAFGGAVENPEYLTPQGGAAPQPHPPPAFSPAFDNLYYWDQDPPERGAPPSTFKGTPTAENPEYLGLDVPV

The first assay has as its target Receptor tyrosine-protein kinase erbB-2 (Homo sapiens) (UniProt P04626). Description: reducers of endogenous Her2 protein level, primary screen, SKBR3 breast tumor cells, AlphaScreen, ATP viability (AID 461;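 active means Her2 level under about 52% in both replicate screens, with viability over 70% of control, limit read from the data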). The settings on record: 18-24 h, at 10 µM, stronger effect = lower value.
`COCCCNC(=O)c1ccc(CS(=O)(=O)c2ccc(OC)cc2)o1`: the Her2 level was 105%.

In the case of `O=C(c1ccc(CSCc2ccccc2F)o1)N1CCN(c2ccc(N3CCOCC3)nn2)CC1`, the Her2 level is 76%.

Consider `COCCOC(=O)c1[nH]c2c(c1C)C(=O)CC(c1ccco1)C2` (stereo not given), for which the Her2 level is 71.5%.

Turning to `CCOC(=O)CSc1nnc(Cn2c(=O)sc3ccccc32)n1C`, the Her2 level is 94%.

As for `CCCC(=O)C1=C(N(C)c2ccccc2)CC(C)(C)C(C(=O)OC)C1=O` (stereo not given), the Her2 level is 81%.

`CC1(C)CC(=O)N(CC(=O)NCc2ccccc2)c2ccccc2S1(=O)=O`: the Her2 level is 112%.

As for `CCOc1cc(C2NC(=O)NC(O)(C(F)(F)F)C2C(=O)c2ccccc2)ccc1OC` (stereo not given), the Her2 level was 110%.

As to `Cn1c(C(=O)NCCN2CCN(c3ccccc3F)CC2)cc2c(=O)n(C)c3ccccc3c21`, the Her2 level is 73.5%.

For `Cc1cc2ccccc2n1CCNC(=O)C1CC1`, the Her2 level is 81%.

For `Cc1cccc(NC(=O)CS(=O)(=O)c2cn(C)c3ccccc23)c1`, the Her2 level was 95.5%.

For the compound `COc1nnc(-c2ccc(C)c(S(=O)(=O)NCCO)c2)c2ccccc12`, the Her2 level is 108%.

`COc1ccc(-c2cnc(SCC(=O)Nc3ccc4c(c3)OCO4)n2Cc2ccco2)cc1`: the Her2 level was 70.5%.

On to `Cn1cnc2cc(NC(=O)c3ccc(Cl)cc3)ccc21`, for which the Her2 level was 90.5%.

Consider `CC1CCc2nn(CC(=O)Nc3ccc(F)cc3F)cc2C1` (stereo not given), for which the Her2 level was 97.5%.

As to `Cc1ccc(-c2noc(CN3CCN(c4ccccc4F)CC3)n2)cc1`, the Her2 level is 95.5%.

Take `Cc1ccc(NC(=O)c2cc(-c3ccc(C)o3)nc3ccccc23)nc1`: the Her2 level is 74%.

In the case of `Cc1nnc(N2C(=O)C(O)=C(C(=O)c3ccco3)C2c2ccc(F)cc2)s1` (stereo not given), the Her2 level was 98.5%.

As to `COc1ccccc1N(CC(=O)Nc1cccnc1)S(C)(=O)=O`, the Her2 level was 108%.

As for `CCCc1cc(C(=O)Nc2ccccc2SC)no1`, the Her2 level is 90.5%.

With `O=C(CSc1nc2c(c(=O)n1-c1ccc(F)cc1)SCC2)NCC1CCCO1` (stereo not given), the Her2 level was 101%.

With `COc1ccc(-c2nc(C)c(C(C)=O)n2O)cc1OC`, the Her2 level is 112%.

Turning to `C=CCOC(=O)COc1ccc2c(C)c(C)c(=O)oc2c1C`, the Her2 level is 92.5%.

For `CN(C)CCCNC(=O)CCC1CCCCC1`, the Her2 level was 78%.

Consider `CC(C)(O)C#Cc1ccc(C(=O)N2CCN(C(=O)c3ccco3)CC2)cc1`, for which the Her2 level is 88%.

As to `Nc1cccc2c1C(=O)N(c1ccccc1)C2=O`, the Her2 level was 97%.

For the compound `COc1ccc(N2CCN(CCNC(=O)CCS(=O)(=O)c3cccc4nsnc34)CC2)cc1`, the Her2 level was 97%.

Take `CCOC(=O)CCc1c(C)nc2cc(-c3ccc(F)cc3)[nH]n2c1=O`: the Her2 level was 99%.

As for `O=C1CC(c2cccnc2)c2cc3c(cc2N1)OCO3` (stereo not given), the Her2 level is 108%.

Regarding `COc1ccccc1CNC(=O)C1CCCN(S(=O)(=O)c2cccc3cccnc23)C1` (stereo not given), the Her2 level is 98.5%.

As for `Oc1c(C(c2ccccc2)N2CCc3ccccc3C2)sc2ncnn12` (stereo not given), the Her2 level is 82.5%.

With `O=C(NCCc1c[nH]c2ccccc12)c1cnc2n(c1=O)CCS2`, the Her2 level is 83%.

As to `CC(NC(=O)c1cc2c(=O)n(C)c3ccccc3c2n1C)c1ccc2c(c1)OCCO2` (stereo not given), the Her2 level is 84%.

For `CCOC(=O)c1ccc(-n2c(C)nc3c(cnn3-c3ccccc3C)c2=O)cc1`, the Her2 level was 108%.

In the case of `COc1ccc(CCNC(=O)CSc2nnnn2-c2ccccc2OC)cc1OC`, the Her2 level is 99.5%.

In the case of `CCCSc1nnc(N2C(=O)CC(c3ccsc3)C3=C2CCCC3=O)s1` (stereo not given), the Her2 level was 100%.

With `COC(=O)Cn1c(=O)c2c(nc3n2CC(C)CN3c2ccc(C)c(C)c2)n(C)c1=O` (stereo not given), the Her2 level was 89%.

As for `O=C(Nc1cccnc1)Nc1ccccn1`, the Her2 level is 100%.

For the compound `CCn1cc(C(=O)NCc2ccccc2OC)c(=O)c2cc(S(=O)(=O)N(C)C)ccc21`, the Her2 level was 89%.

For the compound `CC1CCN(c2oc(-c3ccccc3F)nc2C#N)CC1`, the Her2 level was 95%.

As to `Clc1ccc(Nc2ncnc3c2cnn3-c2ccccc2)cc1`, the Her2 level is 90.5%.

Test system in the next assay: not listed separately
Description: SK-BR-3 cell growth inhibitors, pilot screen, 24 h, human (AID 572).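 Further: compound exposure lasted between 18 and 24 h rather than exactly 24 h; 100% = carrier-treated control wells.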 As to conditions: SK-BR-3 viability, CellTiter-Glo luminescence, at 10 µM, stronger effect = lower value.
As for `COCCCNC(=O)c1ccc(CS(=O)(=O)c2ccc(OC)cc2)o1`, the viability was 104%.

For the compound `O=C(c1ccc(CSCc2ccccc2F)o1)N1CCN(c2ccc(N3CCOCC3)nn2)CC1`, the viability was 84.5%.

For `COCCOC(=O)c1[nH]c2c(c1C)C(=O)CC(c1ccco1)C2` (stereo not given), the viability is 85%.

For the compound `CCOC(=O)CSc1nnc(Cn2c(=O)sc3ccccc32)n1C`, the viability was 96%.

For `CCCC(=O)C1=C(N(C)c2ccccc2)CC(C)(C)C(C(=O)OC)C1=O` (stereo not given), the viability is 95%.

On to `CC1(C)CC(=O)N(CC(=O)NCc2ccccc2)c2ccccc2S1(=O)=O`, for which the viability was 78.5%.

Consider `CCOc1cc(C2NC(=O)NC(O)(C(F)(F)F)C2C(=O)c2ccccc2)ccc1OC` (stereo not given), for which the viability was 108%.

For the compound `Cn1c(C(=O)NCCN2CCN(c3ccccc3F)CC2)cc2c(=O)n(C)c3ccccc3c21`, the viability was 89%.

With `Cc1cc2ccccc2n1CCNC(=O)C1CC1`, the viability was 89.5%.

For the compound `Cc1cccc(NC(=O)CS(=O)(=O)c2cn(C)c3ccccc23)c1`, the viability was 98%.

As for `COc1nnc(-c2ccc(C)c(S(=O)(=O)NCCO)c2)c2ccccc12`, the viability was 93.5%.

As to `COc1ccc(-c2cnc(SCC(=O)Nc3ccc4c(c3)OCO4)n2Cc2ccco2)cc1`, the viability is 102%.

Take `Cn1cnc2cc(NC(=O)c3ccc(Cl)cc3)ccc21`: the viability is 91.5%.

With `CC1CCc2nn(CC(=O)Nc3ccc(F)cc3F)cc2C1` (stereo not given), the viability is 108%.

With `Cc1ccc(-c2noc(CN3CCN(c4ccccc4F)CC3)n2)cc1`, the viability is 89.5%.

`Cc1ccc(NC(=O)c2cc(-c3ccc(C)o3)nc3ccccc23)nc1`: the viability was 80%.

Consider `Cc1nnc(N2C(=O)C(O)=C(C(=O)c3ccco3)C2c2ccc(F)cc2)s1` (stereo not given), for which the viability is 99%.

Consider `COc1ccccc1N(CC(=O)Nc1cccnc1)S(C)(=O)=O`, for which the viability was 94.5%.

On to `CCCc1cc(C(=O)Nc2ccccc2SC)no1`, for which the viability was 86%.

For `O=C(CSc1nc2c(c(=O)n1-c1ccc(F)cc1)SCC2)NCC1CCCO1` (stereo not given), the viability is 93.5%.

Regarding `COc1ccc(-c2nc(C)c(C(C)=O)n2O)cc1OC`, the viability is 89%.

For the compound `C=CCOC(=O)COc1ccc2c(C)c(C)c(=O)oc2c1C`, the viability is 106%.

Regarding `CN(C)CCCNC(=O)CCC1CCCCC1`, the viability is 93%.

Take `CC(C)(O)C#Cc1ccc(C(=O)N2CCN(C(=O)c3ccco3)CC2)cc1`: the viability was 102%.

With `Nc1cccc2c1C(=O)N(c1ccccc1)C2=O`, the viability is 95%.

Consider `COc1ccc(N2CCN(CCNC(=O)CCS(=O)(=O)c3cccc4nsnc34)CC2)cc1`, for which the viability was 90%.

With `CCOC(=O)CCc1c(C)nc2cc(-c3ccc(F)cc3)[nH]n2c1=O`, the viability is 97%.

With `O=C1CC(c2cccnc2)c2cc3c(cc2N1)OCO3` (stereo not given), the viability is 99.5%.

Regarding `COc1ccccc1CNC(=O)C1CCCN(S(=O)(=O)c2cccc3cccnc23)C1` (stereo not given), the viability was 92.5%.

`Oc1c(C(c2ccccc2)N2CCc3ccccc3C2)sc2ncnn12` (stereo not given): the viability is 87.5%.

`O=C(NCCc1c[nH]c2ccccc12)c1cnc2n(c1=O)CCS2`: the viability was 92%.

Take `CC(NC(=O)c1cc2c(=O)n(C)c3ccccc3c2n1C)c1ccc2c(c1)OCCO2` (stereo not given): the viability was 94.5%.

`CCOC(=O)c1ccc(-n2c(C)nc3c(cnn3-c3ccccc3C)c2=O)cc1`: the viability is 94%.

`COc1ccc(CCNC(=O)CSc2nnnn2-c2ccccc2OC)cc1OC`: the viability was 91%.

For `CCCSc1nnc(N2C(=O)CC(c3ccsc3)C3=C2CCCC3=O)s1` (stereo not given), the viability was 92.5%.

As to `COC(=O)Cn1c(=O)c2c(nc3n2CC(C)CN3c2ccc(C)c(C)c2)n(C)c1=O` (stereo not given), the viability was 90.5%.

`O=C(Nc1cccnc1)Nc1ccccn1`: the viability is 100%.

On to `CCn1cc(C(=O)NCc2ccccc2OC)c(=O)c2cc(S(=O)(=O)N(C)C)ccc21`, for which the viability is 78.5%.

In the case of `CC1CCN(c2oc(-c3ccccc3F)nc2C#N)CC1`, the viability was 82%.

Turning to `Clc1ccc(Nc2ncnc3c2cnn3-c2ccccc2)cc1`, the viability is 116%.
